Source: PubChem
CYP2C9 inhib: blockers of cytochrome P450 2C9 activity – biochemical, luminescence, ADME assay, primary screen; inhibition, % at 5 µM; CYP2C9 Supersomes, luciferin-H conversion; P11712; 96,000 compounds, 20% hits;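 active = blocking of liver enzyme CYP2C9 beyond about 50% at 5 µM, limit read from the data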
CYP2C9 act: human CYP2C9 activators, primary screen, biochemical, luminescence | recombinant CYP2C9, luciferin-H conversion; stronger effect = higher value; factor 1 = untreated enzyme, 0 = blocked | activation factor at 5 µM | 96,000 compounds, 1.4% hits | AID 1024, 2008;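 active = activation factor of 2 or more for CYP2C9 at a 5 µM dose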;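 note: 0 = sulfaphenazole-blocked wells and 1 = vehicle-only wells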
Cav32 inh: Cav3.2 calcium influx blockers – cell-based, Fluo-4 calcium fluorescence, FDSS, MLSMR library, primary screen. Voltage-dependent T-type calcium channel subunit alpha-1H (Homo sapiens), O95180. Cav3.2-expressing cells; stronger effect = lower value. B-score at 10 µM. 100,000 compounds, 4% hits. AID 449739, 2010;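 active = single-dose well whose peak fluorescence ratio is a statistical outlier from its plate by either plate-standardised score or position-corrected B-score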
CYP2C19 act: human CYP2C19 activators, primary screen, biochemical, luminescence. Cytochrome P450 2C19 (Homo sapiens), P33261. recombinant CYP2C19, luciferin-H EGE luminescence; stronger effect = higher value; 0 = fully inhibited enzyme, 1 = untreated enzyme. activation factor at 5 µM. 96,000 tested, under 10 active;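 active = activation factor of at least 2 at 5 µM in the primary screen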;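 note: 0 = wells with 2.5 mM tranylcypromine and 1 = vehicle-only wells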
CYP2C19 inh: blockers of cytochrome P450 2C19 activity – biochemical, luminescence, ADME assay, primary screen. inhibition, % at 5 µM. CYP2C19 Supersomes, luciferin-H EGE luminescence, 30 min. 96,000 compounds, 21% hits;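 active = CYP2C19 inhibition above a set limit at 5 µM in the primary screen, cut at about 50% in these data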;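 note: plate controls were negative control wells for no effect and 2.5 mM tranylcypromine positive control for full effect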
An asterisk follows results filed as active; . = no result given. This is a sample that favours compounds with a hit; in the whole collection about 27% have one here.

SMILES	CYP2C9 inhib	CYP2C9 act	Cav32 inh	CYP2C19 act	CYP2C19 inh
COCCn1c(=NC(=O)CSCC(=O)NC2CCCCC2)sc2cc(OC)ccc21	57*	0.4	-0.41	0.2	82*
Cc1nnc(SCC(=O)NCc2ccc(Cl)cc2)[nH]c1=O	17	0.8	0.49	1.1	-8
CN(C)/C=C(/C(=O)c1ccc(Cl)cc1Cl)S(=O)(=O)c1ccccc1	63*	0.4	0.74	0.9	14
COc1ccc(CN(C#N)c2nc(SC)nc(N(C)C)n2)cc1	-40	1.4	-1.5	0.1	89*
CCN(CCCNC(=O)c1ccc(N2CCCC2=O)cc1)c1cccc(C)c1	13	0.9	-0.037	0.7	30
Cc1ccccc1-c1nc(CN2CCC(C(=O)N3CCC(C(N)=O)CC3)CC2)c(C)o1	-2	1	0.051	1.1	-8
CC1=C[C@H]2OC(=O)[C@@H](C)[C@H]2C[C@@H]2[C@H]1C[C@@H](O)[C@@]2(C)O	.	.	0.21	.	.
O=C(O)C1=C[C@@H](c2csc3ccccc23)C[C@@H](OCc2ccc(CO)cc2)O1	.	.	0.71	.	.
C[C@H]1CCC[C@]2(O[C@H](CCO)C[C@@H](O)[C@@H]2O)O1	.	.	0.2	.	.
CC(C)=C1C2CCC1C1C(=O)N(NC(=O)COc3ccc(Cl)c(C)c3)C(=O)C21 (configuration not stated)	0	1	-5.3*	0.5	49
Cc1c(C(=O)NCCN2CCOCC2)oc2ccccc12	6	0.9	0.0059	0.5	54*
Oc1ccc2ccccc2c1N=Nc1ccccn1	67*	0.3	0.7	0.8	25
COC(=O)c1sccc1NC(=O)C12CC3CC(CC(C3)C1)C2	.	.	0.28	.	.
O=C(NC1CC2CCCC(C1)N2CC(=O)N1CCCc2ccccc21)C1CCCCC1 (configuration not stated)	.	.	2	.	.
O=S(=O)(Nc1cccc2nsnc12)c1ccccc1	86*	0.1	-0.31	0.3	71*
CCCc1cc(C(=O)NCc2cccnc2)no1	15	0.9	1.4	0.4	59*
CCN(CCO)C(=O)C(c1ccccc1)c1ccccc1	17	0.8	0.77	0.8	22
CCC(C)/C=C/C1=CC2=C(Cl)C(=O)C3(C)OC(=O)C(C(=O)C(C)C(C)O)C3C2=CO1 (configuration not stated)	.	.	-0.018	.	.
Cc1nn(Cc2ccc(Br)cc2)c(C)c1NC(=O)c1nn(C)cc1Cl	61*	0.4	-2.2	0.6	43
O=C(Cn1cnc2ccccc2c1=O)NC1CCCc2ccccc21 (configuration not stated)	4	1	0.6	1	0
Cc1cc(NCCOCCO)n2ncc(-c3ccc(Cl)cc3)c2n1	28	0.7	2.2	0.7	29
N#Cc1c(N2CCCC2)nc(N)c2c(N)nc(N3CCCC3)cc12	61*	0.4	1.6	0.6	40
CC(C)(C)SCCNC(=O)c1ccc(NS(C)(=O)=O)cc1	20	0.8	0.68	1.1	-13
Brc1c(CSc2nnc(-c3ccco3)o2)nc2ccccn12	-122	2.2*	0.0078	0.2	78*
O=C(c1cccc(Cl)c1)N(Cc1cccs1)C1CCS(=O)(=O)C1 (configuration not stated)	0	1	0.95	0.7	32
SMILES	CYP2C9 inhib	CYP2C9 act	Cav32 inh	CYP2C19 act	CYP2C19 inh
COC(=O)c1c(-c2cccnc2)csc1NC(=O)c1cc(C)on1	28	0.7	-0.97	0.8	19
CC1(C)CC(=O)C=C(NCCN2CCN(C(=O)Nc3ccc(Cl)c(Cl)c3)CC2)C1	30	0.7	0.69	0.3	66*
O=[N+]([O-])c1cccc(C(=Nc2ccc(Cl)cc2)NO)c1	71*	0.3	-1.8	0.1	88*
COc1ccccc1N(CC(=O)Nc1ccccc1C(=O)NC(C)C)S(C)(=O)=O	41	0.6	0.059	1	-1
CC1CCCCC1NC(=O)COC(=O)c1ccccc1NC(=O)c1ccco1 (configuration not stated)	22	0.8	-1.7	0.8	18
Cc1ccc(S(=O)(=O)NC(C)C(c2cccs2)N2CCN(C)CC2)cc1 (configuration not stated)	.	.	0.3	.	.
N#CC1=C(SCC(N)=O)NC(=O)CC1c1ccccc1Cl (configuration not stated)	27	0.7	0.27	0.7	29
O=C(NCc1nnc(SC/C=C/c2ccccc2)o1)c1ccco1	50	0.5	-2.2	0.5	47
CCOC(=O)Cn1c(=O)c(-c2ccccc2N)nc2ccccc21	.	.	-0.13	.	.
CCN(CC)C(=O)CSc1nc(O)c(Cc2ccccc2)c(=O)n1-c1ccccc1	-4	1	-0.26	1	-2
CCOC(=O)c1cc2sccc2n1Cc1ccccc1	-2	1	-1.2	1	5
CC1(C)CC2CC(C)(CN2C(=O)CCCN2C(=O)c3ccccc3C2=O)C1 (configuration not stated)	8	0.9	-0.026	0.1	86*
C/C=C/Cn1c(SCc2ccc(Cl)cc2)nc2c1c(=O)[nH]c(=O)n2C	58*	0.4	0.78	0.5	48
CC(C)(C)n1cnc2cc(NS(=O)(=O)c3ccccc3)ccc21	28	0.7	.	0.2	79*
CCOc1cccc(OCCOCCN2CCCC2)c1	-11	1.1	0.7	1	-2
Cn1c(=O)cc(SCC(=O)N2CCCC2)c2ccc(Cl)cc21	-4	1	0.41	0.7	30
CCC(=O)N1CCN(c2c(Cl)cccc2[N+](=O)[O-])CC1	18	0.8	0.075	0.8	21
Cc1ccc2nc3sc(C(=O)N4CCCc5ccccc54)c(N)c3cc2c1	92*	0.1	.	0.1	87*
Cc1cc(C)c2[nH]c(=O)c(C(c3nnnn3Cc3ccc4c(c3)OCO4)N3CCC(C)CC3)cc2c1 (configuration not stated)	.	.	-0.033	.	.
CCCc1cc(=O)n2[nH]c(-c3ccc(Br)cc3)cc2n1	.	.	-0.76	.	.
Cc1cc(C)c(OCCN2C(=O)NC(C)(C)C2=O)c(Cl)c1	36	0.6	1.2	0	96*
CCn1c(SCC(=O)Nc2nc(C)c(C(=O)OC)s2)nnc1C(C)C	34	0.7	0.52	0.5	50*
CCOC(=O)C1=C(N)OC2=C(C(=O)CCC2)C1c1ccc(C)s1 (configuration not stated)	16	0.8	-0.16	0.5	53*
COc1cccc(-n2ccnc2SCC(=O)Nc2ccccc2)c1	47	0.5	-0.29	0.2	80*
CN1C2C=C3C(C#N)=C(N)C(C#N)(C#N)[C@@H](c4cccs4)C3C1CC2 (some centres not stated)	17	0.8	2.1	0.8	19
O=C(O)CN(c1ccc(F)cc1)S(=O)(=O)c1ccc2c(c1)OCCO2	24	0.8	-3.4	0.9	10
CCOC(=O)c1c(C)[nH]c(C(=O)CSc2nnc(CC(C)c3ccccc3)o2)c1C (configuration not stated)	71*	0.3	-0.63	0.7	32
CCCc1nc2ccccc2c(C(=O)OC2CCOC2=O)c1CC (configuration not stated)	65*	0.3	-0.38	0.5	53*
COc1ccc(-n2cnc3c(cnn3CCC#N)c2=N)cc1	8	0.9	.	0.2	77*
O=c1oc2ccccc2c2c1ncn2CCN1CCOCC1	-14	1.1	0.042	0.5	50*
